High-throughput results from PubChem BioAssay.
3T3 cytotox = cytotoxic compounds in NIH 3T3 cells; NIH 3T3 viability, CellTiter-Glo ATP luminescence, 48-72 h; Potency, µM (titrated, usually from 96.7 µM), most hits filed as inhibitors; 4.3% of 94,000 active; AID 1345082; further: nearly all actives have a fitted effect of over 55% in size
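Mouse fibroblast NIH 3T3 cells, 400 per well, received compound via pintool and were incubated for 48 or 72 hr prior to CellTiter-Glo ATP luminescence measurement.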
HEK cytotox = cytotoxic compounds in HEK 293 cells; HEK 293 viability, ATP luminescence (CellTiter-Glo), 48-72 h; AID 1345083; Potency, µM (highest dose often 115 µM), most hits filed as inhibitors; 6.6% of 94,000 active; further: nearly all actives have a fitted effect of over 60% in size
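Cells seeded first (HEK 293, 250 cells/well), then compound added by pintool. Incubation ran 48 or 72 hr at 37 degree Celsius. CellTiter-Glo was added and luminescence imaged after 10 min at room temperature.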
hNpr1 antagonist = human Npr1 receptor antagonism | HEK293 hNpr1 GloSensor cGMP, ANP-stimulated luminescence | 1.6% of 76,000 active | Potency, µM (series often up to 46.3 µM), most hits filed as inhibitors | AID 1347048; calls by dose curve; further: nearly all actives have a fitted effect of over 60% in size
Target sequence (P16066 whole entry, looked up): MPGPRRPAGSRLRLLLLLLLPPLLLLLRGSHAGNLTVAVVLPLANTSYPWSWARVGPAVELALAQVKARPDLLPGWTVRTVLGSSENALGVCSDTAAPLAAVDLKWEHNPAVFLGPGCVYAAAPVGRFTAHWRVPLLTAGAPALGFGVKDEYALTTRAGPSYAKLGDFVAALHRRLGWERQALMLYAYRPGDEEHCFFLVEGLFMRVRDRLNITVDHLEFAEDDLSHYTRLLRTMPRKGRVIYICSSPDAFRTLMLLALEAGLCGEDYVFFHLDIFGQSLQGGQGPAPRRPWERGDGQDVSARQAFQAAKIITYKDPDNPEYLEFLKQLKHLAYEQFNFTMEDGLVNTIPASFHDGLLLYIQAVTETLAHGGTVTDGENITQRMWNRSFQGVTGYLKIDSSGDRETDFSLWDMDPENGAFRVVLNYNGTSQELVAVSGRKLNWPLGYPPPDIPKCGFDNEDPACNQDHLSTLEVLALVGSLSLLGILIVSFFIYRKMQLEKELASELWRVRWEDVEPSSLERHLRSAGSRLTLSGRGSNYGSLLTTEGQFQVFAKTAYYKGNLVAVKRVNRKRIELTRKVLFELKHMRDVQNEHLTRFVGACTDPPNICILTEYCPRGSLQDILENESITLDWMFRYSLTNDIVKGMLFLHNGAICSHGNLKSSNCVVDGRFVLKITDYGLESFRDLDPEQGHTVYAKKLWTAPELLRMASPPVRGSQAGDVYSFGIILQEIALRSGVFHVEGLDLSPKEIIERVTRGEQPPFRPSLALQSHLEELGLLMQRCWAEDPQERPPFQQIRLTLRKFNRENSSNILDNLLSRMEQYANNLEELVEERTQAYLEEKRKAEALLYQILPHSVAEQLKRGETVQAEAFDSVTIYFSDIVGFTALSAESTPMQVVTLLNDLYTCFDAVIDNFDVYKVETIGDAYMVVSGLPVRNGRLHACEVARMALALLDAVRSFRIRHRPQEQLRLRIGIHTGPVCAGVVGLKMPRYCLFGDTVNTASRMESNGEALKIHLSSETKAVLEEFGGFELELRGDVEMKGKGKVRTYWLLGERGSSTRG
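Compound pre-incubated 30 min at room temperature on GloSensor-loaded HEK293 cells stably carrying hNpr1 and the pGS-40F cGMP biosensor. Stimulation uses hNppA at 0.1 nM final; luminescence is taken at baseline and 20 min post-agonist.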
FLuc inh-1 = Photinus pyralis luciferase inhibition; P08659; purified P. pyralis luciferase, luminescence, biochemical; Potency, µM (top dose mostly 115 µM), most hits filed as inhibitors; 2.5% of 76,000 active; further: nearly all actives have a fitted effect of over 65% in size
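Inhibitors were tested against purified firefly luciferase in a biochemical, low-substrate format (both substrates at 10uM) and luminescence measured with a CCD imager.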
FLuc SDR no ATP = binders stabilizing firefly luciferase, without ATP | 7.8% of 1,300 active | Potency, µM (highest dose often 32.7 µM), usual class: activators | Purified FLuc-C-HiBiT, Nano-Glo HiBiT luminescence, no ATP | shares compounds with FLuc inh-1; further: nearly all actives have a fitted effect of over 55% in size
FLuc SDR ATP = firefly luciferase binding stabilization, ATP added. shares compounds with FLuc inh-1. purified FLuc-C-HiBiT + ATP, HiBiT complementation luminescence. Potency, µM (highest dose often 32.7 µM), actives largely listed as activators. 8.7% of 1,300 active. AID 1963319;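 further: signal reports ligand binding via conformational change of the enzyme rather than luciferase catalysis; nearly all actives have a fitted effect of over 55% in size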
FLuc inh-2 = blocks firefly luciferase enzymatic activity; 42% of 1,300 active; AID 1963320; Potency, µM (top dose mostly 32.7 µM), usual class: inhibitors; shares compounds with FLuc inh-1; purified FLuc-C-HiBiT enzyme, luciferin luminescence; further: nearly all actives have a fitted effect of over 70% in size
Large screens that a line does not name were inactive (follow-up assays come after a bar, where shown). Compounds with a hit are over-represented: about 11% of the library has one in this group of screens. Unless noted, the call rests on the fitted dose curve; in most records, active means well fitted curve in the direction sought with a large enough effect; inconclusive means small, poorly fitted or top-dose-only effect, or another doubt; inactive means no such curve, though single readings can be large; an effect the other way counts as inactive or inconclusive.

Cc1ccc(C2Cn3cnc(C(=O)N4CCC(C(=O)NCc5ccco5)CC4)c3CO2)cc1 (stereo unspecified)	FLuc inh-1 14µM | FLuc SDR no ATP inactive | FLuc SDR ATP inconclusive | FLuc inh-2 inconclusive
O=C(O)c1ccc(-c2noc(-c3ccc(F)cc3)n2)cc1	none (no result: 3T3 cytotox, HEK cytotox, hNpr1 antagonist, FLuc inh-1) | FLuc SDR no ATP inconclusive | FLuc SDR ATP 0.56µM | FLuc inh-2 0.44µM
COc1ccc(C(=O)N2CCN(c3cc(-c4cccs4)[nH]n3)CC2)cc1	3T3 cytotox inconclusive, HEK cytotox inconclusive, hNpr1 antagonist inconclusive
O=C(NC1CCCC1)NC1CCCN(c2ccc3nnc(-c4ccccc4)n3n2)C1 (stereo unspecified)	none (no result: hNpr1 antagonist, FLuc inh-1)
CCCOc1ccc(CNC(=O)CCn2ccn3nc4c(c3c2=O)CCCC4)cc1	HEK cytotox inconclusive
O=C(Nc1cnc(-c2ccc(Cl)cc2)nc1)C1CCC1	hNpr1 antagonist 5.6µM, FLuc inh-1 0.28µM | FLuc SDR no ATP inconclusive | FLuc SDR ATP inconclusive | FLuc inh-2 1.2µM
Cc1ccc(-n2ncc3c(N4CCC(C)CC4)ncnc32)cc1C	none (no result: 3T3 cytotox, HEK cytotox, hNpr1 antagonist, FLuc inh-1) | FLuc SDR no ATP inactive | FLuc SDR ATP inconclusive | FLuc inh-2 4.95µM
O=C(NC1CCCCC1)N[C@H]1CO[C@H]2[C@@H]1OC[C@@H]2n1nnnc1-c1ccc2c(c1)OCO2	none
COc1cc(CN2C[C@@H](CO)[C@H](C3CCN(C(C)=O)CC3)C2)ccc1F	none
Cc1ccc(NCc2nc3ccccc3n2CCOc2ccccc2)cc1	none (no result: 3T3 cytotox, HEK cytotox, hNpr1 antagonist, FLuc inh-1) | FLuc SDR no ATP inactive | FLuc SDR ATP inactive | FLuc inh-2 inconclusive
CCOc1ccc(-c2cc3c(=O)n(CCNC(=O)c4cccc(C#N)c4)ccn3n2)cc1	FLuc inh-1 0.79µM | FLuc SDR no ATP inactive | FLuc SDR ATP inactive | FLuc inh-2 inconclusive
COc1ccc(C(=O)Nc2ccc3n(c2=O)C[C@H]2C[C@@H]3CN(C(=O)CCCC(=O)O)C2)cc1	FLuc inh-1 12.6µM | FLuc SDR no ATP inconclusive | FLuc SDR ATP inactive | FLuc inh-2 inconclusive
O=C(c1ccco1)N1CCCC(c2noc(COc3ccccc3)n2)C1 (stereo unspecified)	3T3 cytotox inconclusive, HEK cytotox inconclusive
CCOC(=O)[C@H]1[C@@H](O)C(=O)N(C(C)C)C12CCN(C(=O)c1cc3ccccc3s1)CC2	3T3 cytotox inconclusive (no result: hNpr1 antagonist, FLuc inh-1)
Cn1ccc(NC(=O)C2(C)COCc3cnc(Nc4ccccc4)nc32)n1 (stereo unspecified)	3T3 cytotox inconclusive, HEK cytotox inconclusive
Oc1ccccc1CN1CCNc2cc(-c3ccccc3)ncc2C1	3T3 cytotox 79µM, HEK cytotox 79µM, FLuc inh-1 2.5µM | FLuc SDR no ATP inconclusive | FLuc SDR ATP inactive | FLuc inh-2 inconclusive
CC(C)Cc1noc(-c2ccc(N3CCC(O)CC3)nc2)n1	3T3 cytotox inconclusive, hNpr1 antagonist 8.91µM, FLuc inh-1 0.794µM | FLuc SDR no ATP inactive | FLuc SDR ATP inconclusive | FLuc inh-2 5.56µM
CCc1noc(-c2nc(-c3ccccc3F)no2)n1	HEK cytotox inconclusive, FLuc inh-1 11.2µM | FLuc SDR no ATP inactive | FLuc SDR ATP inactive | FLuc inh-2 inconclusive
c1ccc(-c2cn3c(n2)CO[C@@H](CNC2CCOCC2)C3)cc1	none
COCCNC(=O)[C@H]1C[C@H](Oc2ccccc2)CN1Cc1ccc(OC(F)(F)F)cc1	3T3 cytotox inconclusive, HEK cytotox inconclusive
CN(C(=O)c1cnc2n1CCN(CCc1ccccc1)CC2)c1ccccc1	3T3 cytotox inconclusive, HEK cytotox inconclusive
COc1ccc2c(C)c(-c3nc(C4CCOC4)no3)oc2c1 (stereo unspecified)	3T3 cytotox inconclusive, HEK cytotox inconclusive, FLuc inh-1 13µM | FLuc SDR no ATP inactive | FLuc SDR ATP inactive | FLuc inh-2 inactive
COc1ccc(CN2CCNc3cc(-c4ccccc4)ncc3C2)cn1	3T3 cytotox inconclusive, HEK cytotox inconclusive, FLuc inh-1 14µM | FLuc SDR no ATP inactive | FLuc SDR ATP inactive | FLuc inh-2 inconclusive
CCN1C(=O)C2CC3(CCN(C(=O)c4cccn4C)CC3)CN2C1=O (stereo unspecified)	none (no result: hNpr1 antagonist, FLuc inh-1)
Cc1ccccc1C(=O)N1CCCC2(CN[S+](=O)([O-])c3cccnc3N2)C1 (stereo unspecified)	HEK cytotox inconclusive (no result: hNpr1 antagonist, FLuc inh-1)
O=C(Nc1ccccc1)N1CCc2nc(C3CC3)nc(-c3ccc(Cl)cc3)c2C1	3T3 cytotox inconclusive, HEK cytotox inconclusive | FLuc SDR no ATP inactive | FLuc SDR ATP inactive | FLuc inh-2 inactive
COc1ccc(C(=O)NC2CCCN(c3cc(-c4ccc(Cl)cc4)[nH]n3)C2)cc1OC (stereo unspecified)	3T3 cytotox inconclusive, HEK cytotox 35.5µM, FLuc inh-1 3.98µM | FLuc SDR no ATP inactive | FLuc SDR ATP inactive | FLuc inh-2 6.24µM
O=C(Cc1ccc(Cl)cc1)N1CCC2(CC1)CN(C1CCC1)CC2CO (stereo unspecified)	3T3 cytotox inconclusive, HEK cytotox inconclusive
C=C1[C@H](CO)[C@@H](O)C[C@@H]1n1cnc2c(=O)[nH]c(N)nc21	none (no result: 3T3 cytotox, HEK cytotox, hNpr1 antagonist, FLuc inh-1) | FLuc SDR no ATP inactive | FLuc SDR ATP inactive | FLuc inh-2 inactive
Oc1ccc(Cl)cc1CN1CCOc2c(O)cc(-c3nc4ccccc4s3)cc2C1	none (no result: 3T3 cytotox, HEK cytotox, hNpr1 antagonist, FLuc inh-1) | FLuc SDR no ATP inactive | FLuc SDR ATP inactive | FLuc inh-2 inactive
O=C(C1CCN(CC2CC2)CC1)N1CCC(c2nc3ncccc3[nH]2)CC1	none (no result: hNpr1 antagonist, FLuc inh-1)
CC(=O)Nc1ccc(CN2CCC[C@H]2c2nc(-c3ccnc(N4CCC(C(N)=O)CC4)c3)no2)cc1	HEK cytotox inconclusive
CC1(NC(=O)C2CC2)CN(Cc2nc(-c3cccc(F)c3)cs2)C1	HEK cytotox inconclusive, hNpr1 antagonist 25.1µM, FLuc inh-1 2.82µM | FLuc SDR no ATP inconclusive | FLuc SDR ATP inactive | FLuc inh-2 inconclusive
O=C(c1ccccc1)N1CCCC(C(=O)N2CCCC(c3nc4ccncc4[nH]3)C2)C1 (stereo unspecified)	none (no result: hNpr1 antagonist, FLuc inh-1)
COc1ccc(NC(=O)[C@@H]2C[C@@H](c3ccc(F)cc3)N([S+](=O)([O-])c3ccccc3)C2)cc1	3T3 cytotox inconclusive, HEK cytotox inconclusive
O=C(NCCn1cccc1-c1nc(-c2ccc3c(c2)OCO3)no1)c1ccc(Cl)cc1	HEK cytotox inconclusive, FLuc inh-1 14µM | FLuc SDR no ATP inactive | FLuc SDR ATP inactive | FLuc inh-2 inconclusive
